Data from PubChem BioAssay (Tox21).
Several values for one entry are separate records, joined by “and”; a condition that tells them apart may be missing. Equal values may be shown once. Results filed as inconclusive are left out. Where a structure was tested more than once in an assay, its records may differ in their call. Activity calls are given as the source filed them. Unless noted, the call rests on the fitted dose curve; in most records, active means well fitted curve in the direction sought with a large enough effect in the repeat runs; inconclusive means weak or mixed curves; inactive means no such curve, though single readings can be large; an effect the other way counts as inactive or inconclusive.

Columns and labels:
[1] = target: Luciferin 4-monooxygenase (Photinus pyralis) (UniProt P08659); experiment: qHTS assay to identify small molecule inhibitors of firefly luciferase (AID 1224835); further: nearly all actives have a fitted effect of over 25% in size; further: potency means the concentration at half of the fitted maximal effect
Sequence of Luciferin 4-monooxygenase (Photinus pyralis) (P08659 whole entry, looked up): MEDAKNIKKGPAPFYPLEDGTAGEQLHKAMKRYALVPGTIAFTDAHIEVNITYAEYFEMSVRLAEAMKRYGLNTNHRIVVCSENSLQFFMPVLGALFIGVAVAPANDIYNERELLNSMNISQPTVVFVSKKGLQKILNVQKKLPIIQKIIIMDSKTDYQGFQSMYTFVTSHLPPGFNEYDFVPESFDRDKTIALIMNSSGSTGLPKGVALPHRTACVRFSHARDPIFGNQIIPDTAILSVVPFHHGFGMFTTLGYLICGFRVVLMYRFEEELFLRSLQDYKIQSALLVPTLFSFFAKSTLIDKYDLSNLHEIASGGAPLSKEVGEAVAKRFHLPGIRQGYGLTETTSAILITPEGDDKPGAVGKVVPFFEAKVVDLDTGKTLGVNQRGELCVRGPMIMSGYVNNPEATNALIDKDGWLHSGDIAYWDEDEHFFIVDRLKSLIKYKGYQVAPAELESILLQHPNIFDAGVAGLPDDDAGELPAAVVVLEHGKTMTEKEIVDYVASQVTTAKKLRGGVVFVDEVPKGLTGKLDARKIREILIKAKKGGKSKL
Outline: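 Inhibition of purified Photinus luciferase is measured by luminescence. Substrate levels (D-luciferin, ATP) sit at their KM values. Each compound is tested in a concentration series.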

[2] = qHTS assay to identify small molecule agonists of the constitutive androstane receptor (CAR) signaling pathway - cell viability counter screen (AID 1224836); further: nearly all actives have a fitted effect of over 45% in size; further: potency means the concentration at half of the fitted maximal effect
Outline: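 Fluorescence from CellTiter-Fluor indicates live cells after 23 h exposure. The human hepatoma line expresses hCAR and a CYP2B6-2.2kb reporter. Incubation medium contains 0.75 uM PK11195 (final).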

[3] = qHTS assay to identify small molecule antagonists of the constitutive androstane receptor (CAR) signaling pathway - cell viability counter screen (AID 1224837); further: nearly all actives have a fitted effect of over 45% in size; further: potency means the concentration at half of the fitted maximal effect
Outline: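 Fluorescence from CellTiter-Fluor served as the viability signal. Human hepatoma HepG2 cells stably bearing hCAR and CYP2B6-2.2kb received compound plus CITCO (50 nM final) for 23 hr.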

[4] = target: Nuclear receptor subfamily 1 group I member 3 (Homo sapiens) (UniProt Q14994); experiment: qHTS assay to identify small molecule antagonists of the constitutive androstane receptor (CAR) signaling pathway (AID 1224838);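 further: HepG2 cells stably expressing hCAR with CYP2B6 luciferase reporter stimulated by CITCO; nearly all actives have a fitted effect of over 40% in size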; further: potency means the concentration at half of the fitted maximal effect
Sequence of Nuclear receptor subfamily 1 group I member 3 (Homo sapiens) (Q14994 whole entry, looked up): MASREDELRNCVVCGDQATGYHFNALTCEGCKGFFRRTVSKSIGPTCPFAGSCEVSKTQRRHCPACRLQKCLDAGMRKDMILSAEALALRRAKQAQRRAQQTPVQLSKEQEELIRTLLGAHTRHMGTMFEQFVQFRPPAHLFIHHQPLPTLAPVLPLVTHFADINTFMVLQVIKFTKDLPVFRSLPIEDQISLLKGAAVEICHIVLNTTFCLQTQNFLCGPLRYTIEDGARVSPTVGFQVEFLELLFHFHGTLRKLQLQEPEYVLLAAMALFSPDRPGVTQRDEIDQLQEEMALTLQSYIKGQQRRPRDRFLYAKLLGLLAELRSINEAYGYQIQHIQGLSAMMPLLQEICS
Outline: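 Quantitative HTS in double-stable HepG2-CYP2B6-hCAR cells. After 4 h plating, cells get compound (15 concentrations) and CITCO at 50 nM final, incubate 24 h at 37 C, then ONE-Glo luminescence is read.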

[5] = target: Nuclear receptor subfamily 1 group I member 3 (Homo sapiens) (UniProt Q14994); experiment: qHTS assay to identify small molecule agonists of the constitutive androstane receptor (CAR) signaling pathway (AID 1224839); further: nearly all actives have a fitted effect of over 15% in size; further: potency means the concentration at half of the fitted maximal effect;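 on activation: HepG2 cells stably carrying human CAR and a CYP2B6 luciferase reporter; on the % scale 0 is the no-effect control and ±100 the full control effect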
Outline: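 Stable hCAR/CYP2B6-2.2kb HepG2 line in DMEM with 10% FBS; compounds (15 concentrations) and 0.75 uM PK11195 final, 24 h at 37 C/5% CO2, then ONE-Glo luminescence after 30 min.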

[6] = qHTS assay to identify small molecule antagonists of the estrogen related receptor signaling pathway with the pleiotropic PPARgamma coactivator (PGC) from Tox21 10K library (AID 1224841; call rule not given here; further: actives are mostly falling curves and most rising ones were filed inactive; nearly all actives have a fitted effect of over 50% in size; further: potency means the concentration at half of the fitted maximal effect)
Outline: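 Compound exposure ran 18 hours at 37 C in PGC/ERR cells (2,000/well) that had first rested 6 hours in a 37 C/5% CO2 incubator. Luciferase activity was then detected with One-Glo after a 30-minute room-temperature step.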

[7] = qHTS assay to identify small molecule agonists of the estrogen related receptor signaling pathway with the pleiotropic PPARgamma coactivator (PGC) from Tox21 10K library (AID 1224842); further: on the % scale 0 is the no-effect control and ±100 the full control effect; nearly all actives have a fitted effect of over 15% in size
Outline: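 Luminescence from One-Glo (30 min, room temperature) measured after PGC/ERR cells had 18 h at 37 C with pinned compound (23 nL in DMSO). Cells had been seeded at 2,000 per well and pre-incubated 6 h.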

[8] = qHTS assay to identify small molecule agonists of the hypoxia (HIF-1) signaling pathway - cell viability counter screen (AID 1224844; calls by dose curve; further: nearly all actives have a fitted effect of over 50% in size; further: potency means the concentration at half of the fitted maximal effect)
Outline: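 Luminescent ATP content (CellTiter-Glo, 30 min, room temperature) served as the viability measure in HRE-bla ME-180 cells exposed to compounds for 17 hrs in low-serum medium (0.5% dialyzed FBS).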

[9] = qHTS assay to identify small molecule agonists of the hypoxia (HIF-1) signaling pathway (AID 1224846; active means well fitted activation curve with a large enough effect in the signal ratio in the repeat runs, not every such curve was filed as active; the % refers to the signal ratio; further: on the % scale 0 is the no-effect control and ±100 the full control effect)
Outline: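 Measured by blue/green FRET after loading CCF4-AM: beta-lactamase expressed from a hypoxia response element in ME-180 cells. Test agents were delivered in DMSO and left 17 hrs; cells had been plated 5 hrs earlier in low-serum (0.5% dialyzed FBS) medium.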

[10] = qHTS assay to identify small molecule agonists of H2AX - cell viability counter screen (AID 1224847; calls by dose curve; further: nearly all actives have a fitted effect of over 30% in size; further: potency means the concentration at half of the fitted maximal effect)
Outline: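 Viability of CHO-K1 (wild type) cells after 3 hr compound exposure was measured by CellTiter-Glo luminescence.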

[11] = qHTS assay to identify small molecule antagonists of the estrogen related receptor (ERR) signaling pathway from Tox21 library (AID 1224848); further: nearly all actives have a fitted effect of over 50% in size; further: potency means the concentration at half of the fitted maximal effect
Outline: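 Antagonist-mode screen of the Tox21 10K library in an NTP-provided ERR reporter cell line; 18 h compound exposure at 37 C, luminescence measured with ONE-Glo.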

[12] = qHTS assay to identify small molecule agonists of the estrogen related receptor (ERR) signaling pathway from Tox21 library (AID 1224849; calls by dose curve; further: on the % scale 0 is the no-effect control and ±100 the full control effect; nearly all actives have a fitted effect of over 15% in size); details: ERR reporter cell line, ONE-Glo luciferase, 18 h
Outline: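 We plated ERR reporter cells, waited 6 h, added compounds in DMSO by pin tool and incubated them 18 h at 37 C. ONE-Glo was then added and luminescence read after 30 min.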

[13] = qHTS RealTime-Glo MT Cell Viability Assay in HepG2 cells - 24 hour (AID 1224867); further: nearly all actives have a fitted effect of over 50% in size; further: potency means the concentration at half of the fitted maximal effect
Outline: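 qHTS, HepG2, 600 cells/well, RealTime-Glo (NanoLuc + prosubstrate) added with cells; 5 h preincubation; DMSO compound addition; 37 C; luminescence at 0/8/16/24/32/40 h.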

[14] = qHTS RealTime-Glo MT Cell Viability Assay in HEK293 cells - 32 hour (AID 1224868); further: nearly all actives have a fitted effect of over 50% in size; further: potency means the concentration at half of the fitted maximal effect
Outline: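 Assay medium contained NanoLuc luciferase plus cell-permeant prosubstrate, added with HEK293 cells at 600 cells/well. After 5 h at 37 C/5% CO2 compounds were added; plates stayed at 37 C for 40 h with serial luminescence reads.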

[15] = A CellTox Green Cytotoxicity Assay to monitor cytotoxicity in HEK293 cells - 0 hour (AID 1224869)
Outline: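 Each value comes from one timepoint of a single continuous run in which HEK293 cells with CellTox Green were exposed to compound for up to 40 h at 37 C, dye fluorescence rising with cell death.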

[16] = qHTS RealTime-Glo MT Cell Viability Assay in HepG2 cells - 40 hour (AID 1224870); further: nearly all actives have a fitted effect of over 50% in size; further: potency means the concentration at half of the fitted maximal effect
Outline: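 Real-time viability: cells seeded at 600 per well together with NanoLuc and cell-permeant prosubstrate, compounds added after 5 h incubation. Luminescence tracked at 0, 8, 16, 24, 32 and 40 h of exposure.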

[17] = qHTS assay to identify small molecule antagonists of the estrogen related receptor signaling pathway with the pleiotropic PPARgamma coactivator (PGC) from Tox21 10K library - cell viability counter screen (AID 1224840; active means well fitted cell-killing curve with a large enough effect in the repeat runs, not every such curve was filed as active; further: nearly all actives have a fitted effect of over 40% in size; further: potency means the concentration at half of the fitted maximal effect)
Outline: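 Compounds in DMSO, alongside positive and negative controls, were pinned onto PGC/ERR cells (2,000 per well). Exposure lasted 17.5 hours at 37 C, followed by a 30-minute CellTiter-Fluor incubation and fluorescence reading.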

[18] = target: Thyrotropin receptor (Homo sapiens) (UniProt P16473); experiment: qHTS assay to identify small molecule agonists of the thyroid stimulating hormone receptor (TSHR) signaling pathway (AID 1224843; calls by dose curve; further: on the % scale 0 is the no-effect control and ±100 the full control effect; nearly all actives have a fitted effect of over 45% in size)
Sequence of Thyrotropin receptor (Homo sapiens) (P16473 whole entry, looked up): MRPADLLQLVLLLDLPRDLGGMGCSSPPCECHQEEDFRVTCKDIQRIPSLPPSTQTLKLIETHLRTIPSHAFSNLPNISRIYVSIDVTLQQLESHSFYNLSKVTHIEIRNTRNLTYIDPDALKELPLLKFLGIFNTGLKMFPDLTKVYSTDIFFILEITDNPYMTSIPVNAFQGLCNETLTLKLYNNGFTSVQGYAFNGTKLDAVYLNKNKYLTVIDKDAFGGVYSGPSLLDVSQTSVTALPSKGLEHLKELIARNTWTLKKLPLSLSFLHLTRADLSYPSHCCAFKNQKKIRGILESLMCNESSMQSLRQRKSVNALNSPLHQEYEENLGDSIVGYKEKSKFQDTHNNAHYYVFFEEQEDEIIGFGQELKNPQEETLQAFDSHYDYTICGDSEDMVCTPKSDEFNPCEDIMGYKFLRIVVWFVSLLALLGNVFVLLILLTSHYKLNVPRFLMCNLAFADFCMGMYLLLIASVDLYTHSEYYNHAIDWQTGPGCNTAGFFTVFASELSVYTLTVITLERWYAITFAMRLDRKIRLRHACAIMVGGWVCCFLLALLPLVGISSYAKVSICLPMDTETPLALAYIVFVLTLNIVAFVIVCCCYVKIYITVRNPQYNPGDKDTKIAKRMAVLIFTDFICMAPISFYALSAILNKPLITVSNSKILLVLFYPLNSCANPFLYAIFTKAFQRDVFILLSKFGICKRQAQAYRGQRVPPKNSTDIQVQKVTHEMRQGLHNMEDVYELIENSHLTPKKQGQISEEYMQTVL
Outline: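 Screening of the Tox21 10K collection used HEK293 cells engineered with TSHR at 800 cells per well. After a 30-min room-temperature compound exposure, HTRF cAMP reagents were added and fluorescence recorded 1 h later.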

[19] = qHTS assay to identify small molecule agonists of H2AX (AID 1224845; active means well fitted activation curve with a large enough effect in the signal ratio in the repeat runs, not every such curve was filed as active; the % refers to the signal ratio; further: potency means the concentration at half of the fitted maximal effect)
Outline: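 Phospho-H2AX Ser139 measured by HTRF (ex 320 nm; em 665 and 620 nm) after 24 hr antibody incubation. Compounds, 15 concentrations, 0.76% DMSO, were applied to CHO-K1 cells for 3hr at 37C before lysis.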

[20] = qHTS assay to identify small molecule antagonists of the estrogen related receptor (ERR) signaling pathway from Tox21 library - cell viability counter screen (AID 1224834); further: potency means the concentration at half of the fitted maximal effect; nearly all actives have a fitted effect of over 30% in size
Outline: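 Viability readout (CellTiter-Fluor fluorescence, 30 min at 37 C) multiplexed with the ERR assay; cells treated 17.5 h at 37 C with compounds delivered in DMSO.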

[21] = at 92.4 µM (top of the series) unless noted

CCc1cc(Cc2cc(CC)c(N)c(CC)c2)cc(CC)c1N
inactive: Potency [1] | Potency [2] | Potency [3] | Potency [4] | Potency [7] | Potency [8] | Potency [9] | activity change, positive = activation [12, 21] -60.8% | Potency [13] | Potency [15] | Potency [16]
active: Potency [5] 4.86 µM | Potency [6] 21.7 µM | Potency [10] 89.8 µM | Potency [11] 27.3 µM | Potency [14] 38.9 µM

CCc1oc2ccccc2c1C(=O)c1cc(Br)c(O)c(Br)c1
inactive: Potency [1] | Potency [2] | Potency [3] | Potency [4] | Potency [5] | Potency [17] | Potency [18] | Potency [8] | Potency [13] | Potency [15] | Potency [16]

O=C(c1ccc(O)cc1O)c1ccc(O)cc1O
active: Potency [1] 40 µM and 44.8 µM
inactive: Potency [2] | Potency [3] | Potency [4] | Potency [5] | Potency [17] | Potency [18] | Potency [8] | Potency [19] | Potency [9] | Potency [14] | Potency [16]

C[n+]1cc2c3c(ccc2c2ccc4cc5c(cc4c21)OCO5)OCO3
inactive: activation [5] -21.2% [at 19 µM] | activation [7] -34.9% [at 19 µM] | activation [18] -8.77% [at 19 µM] | activity change, positive = activation [12, 21] -68.3% [at 19 µM]
active: Potency [1] 6.74 µM | Potency [2] 2.91 µM | Potency [3] 2.59 µM | Potency [4] 2.91 µM | Potency [17] 3.26 µM | Potency [6] 7.3 µM | Potency [8] 2.61 µM | Potency [19] 0.956 µM | Potency [10] 0.852 µM | Potency [11] 2.91 µM | Potency [13] 0.827 µM | Potency [14] 0.522 µM | Potency [16] 1.04 µM

N#CC1(c2ccc(F)cc2)CCC(=O)CC1
inactive: Potency [1] | Potency [2] | Potency [3] | Potency [4] | Potency [5] | Potency [17] | Potency [6] | Potency [7] | Potency [18] | Potency [8] | Potency [19] | Potency [9] | Potency [10] | Potency [11] | activity change, positive = activation [12, 21] 6.11% [at 42.5 µM] | Potency [14] | Potency [15] | Potency [16]

Cc1nc(-c2ccc3c(c2)CCN(CCC2CCC(NC(=O)/C=C/c4ccc(F)cc4)CC2)CC3)no1 (stereo unspecified)
inactive: Potency [1] | Potency [2] | Potency [3] | Potency [4] | Potency [5] | Potency [17] | Potency [18] | Potency [8] | Potency [19] | Potency [9] | Potency [10] | Potency [13] | Potency [15] | Potency [16]

CCCCCCCC/C=C/CCCCCCCC1=NCCN1CCO
active: Potency [20] 54.5 µM | Potency [3] 68.6 µM | Potency [4] 61.1 µM | Potency [8] 54.9 µM | Potency [11] 54.5 µM | Potency [14] 19.5 µM | Potency [16] 17.4 µM
inactive: Potency [5] | Potency [7] | Potency [19] | activity change, positive = activation [12, 21] -79.9% | Potency [15]

NC(=O)NS(=O)(=O)c1ccc(N)cc1
inactive: Potency [1] | Potency [2] | Potency [3] | Potency [4] | Potency [5] | Potency [17] | Potency [18] | Potency [8] | Potency [19] | Potency [9] | Potency [13] | Potency [14] | Potency [15] | Potency [16]

O=C1c2ccccc2Cc2ccccc21
active: Potency [5] 21.8 µM
inactive: Potency [1] | Potency [2] | Potency [3] | Potency [4] | Potency [17] | Potency [6] | Potency [18] | Potency [8] | Potency [19] | Potency [9] | Potency [10] | activity change, positive = activation [12, 21] -18.6% | Potency [13] | Potency [16]

CC(C)n1nc(-c2cc3cc(O)ccc3[nH]2)c2c(N)ncnc21
inactive: Potency [5] | Potency [7] | Potency [9] | activity change, positive = activation [12, 21] -55.4% [at 42.5 µM]
active: Potency [20] 1.33 µM | Potency [4] 15 µM | Potency [6] 0.211 µM | Potency [8] 1.9 µM | Potency [11] 1.06 µM | Potency [14] 0.239 µM

Nc1c2ccccc2nc2ccccc12
active: Potency [4] 956 nM and 1.68 µM | Potency [8] 13.6 µM | Potency [19] 88.6 µM | Potency [11] 2.69 µM | Potency [14] 7.66 µM and 2.39 µM | Potency [16] 24.2 µM and 13.4 µM
inactive: Potency [1] | Potency [2] | Potency [3] | Potency [5] | Potency [7] | Potency [18] | activity change, positive = activation ([12]; at 42.5 µM (top of the series)) -23% | activity change, positive = activation ([12]; at 92.4 µM (top of the series)) -63.6% | Potency [15]
53.8 µM (active) and inactive: Potency [6]

CCCCCCCCOc1ccccc1C(=O)Nc1ccc(C(=O)OCC[N+](C)(CC)CC)cc1
active: Potency [8] 7.56 µM | Potency [14] 19 µM
inactive: Potency [1] | Potency [2] | Potency [3] | Potency [4] | Potency [5] | Potency [17] | Potency [19] | Potency [9] | Potency [15] | Potency [16]

CCCCCCCCCCCCCCCC[N+](C)(C)CCN(Cc1ccc(OC)cc1)c1ncccn1
active: Potency [20] 29.8 µM | Potency [8] 21.3 µM | Potency [10] 43.8 µM | Potency [11] 21.1 µM | Potency [13] 6.74 µM | Potency [14] 0.952 µM | Potency [16] 5.35 µM
inactive: Potency [5] | Potency [17] | Potency [7] | Potency [18] | Potency [19] | activity change, positive = activation [12, 21] -53.6% [at 42.5 µM] | Potency [15]
